Out of some 5,500 compounds screened, about 2,000 (36%) were called active. Not shown: some 18% with an inconclusive outcome. Rule as the data show it: active = normalized growth mostly below about 0.91 (no sharp cut-off); inconclusive = no clear call, values can overlap the other calls; inactive = mostly above about 0.92. The list shows a part of the results.
Assay: chemical genetic growth profiling, strain panel (AID 1159580);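 also: tested at 20 µM; growth read once vehicle control cultures reached saturation at 30 °C; 1 = growth at the plate median or of vehicle wells; lower values mean less growth of the strain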
Conditions: S. cerevisiae deletion strains, growth OD

Measured: normalized growth

CC(C)NCC(O)c1ccc(NS(C)(=O)=O)cc1 (stereo unspecified)
inactive: locus YAL040C, strain CLN3, hits give low values 1.01 | locus YCL061C, strain MRC1 (second series), hits give low values 1 | locus YDR363W, strain ESC2, hits give low values 0.973 | locus YER002W, strain NOP16, hits give low values 1 | locus YGR078C, strain PAC10, hits give low values 1.01 | locus YJR075W, strain HOC1, hits give low values 0.986 | locus YMR263W, strain SAP30, hits give low values 1 | locus YMR307W, strain GAS1, hits give low values 1.02 | locus YNL153C, strain GIM3, hits give low values 1.04 | locus YNL175C, strain NOP13, hits give low values 1 | locus YNL197C, strain WHI3, hits give low values 1.01 | locus YNL224C, strain SQS1, hits give low values 1 | locus YNL322C, strain KRE1, hits give low values 0.985 | locus YOR083W, strain WHI5 (second series), hits give low values 1 | locus YPL055C, strain LGE1, hits give low values 0.977 | locus YPL241C, strain CIN2, hits give low values 0.999
